Assay outcomes deposited in PubChem BioAssay by National Center for Advancing Translational Sciences (NCATS).
NS1 inh = inhibitors of influenza NS1 protein function | Potency, µM (titrated, usually from 46.1 µM), for inactives: top-dose activity, positive = more growth | AID 2326 | 0.4% of 270,000 active; calls by dose curve; note: potency is the fitted concentration of half-maximal effect; actives are rising curves; nearly all actives have a fitted effect of over 50% in size
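S. cerevisiae expressing influenza A NS1, grown in glucose, washed, then diluted 1:100 into pH 6.0 -URA galactose medium with 23 nl compound. Growth recovery read as OD600; NS1-free strain serves as control.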
Pf growth 48h = P. falciparum growth inhibition at 48 hours (one generation) | P. falciparum luciferase growth in erythrocytes, 48 h | Potency, µM (series often up to 28.7 µM), for the others: top-dose activity change, negative = inhibition, actives largely listed as inhibitors | 5.9% of 310,000 active | AID 504832; note: potency is the fitted concentration of half-maximal effect; % is set by controls: 0 for no effect and ±100 for the full control effect
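Luciferase-expressing P. falciparum in infected erythrocytes (2% hematocrit, 0.1% parasitemia final) in RPMI 1640/0.5% Albumax were exposed to compound for 48 hours at 37 C, 5% CO2; growth read as luminescence.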
CHX counter = counter-screen for Shiga toxin inhibitors: cycloheximide protein synthesis inhibition; cell reporter, cycloheximide protein synthesis inhibition counterscreen; max response, %; 12% of 300,000 active; AID 2314; in the data active = max response mostly above about 13%, no sharp cut-off; inactive = mostly below about 14%; note: read at 38.3 µM for the half of the compounds with a filed dose; 0% is about no effect
SARS PLP yeast = inhibitors of SARS-CoV papain-like protease in yeast | S. cerevisiae expressing SARS-CoV PLpro, growth rescue | Potency, µM (titrated, usually from 32.9 µM), for inactives: top-dose activity, positive = growth rescue, hits mostly activators | 0.19% of 330,000 active | AID 485353; calls by dose curve; note: potency is the fitted concentration of half-maximal effect; 0% is about no effect; nearly all actives have a fitted effect of over 55% in size
Pf growth 96h = P. falciparum growth inhibition at 96 hours | P. falciparum luciferase reporter growth, 96 h | Potency, µM (doses to about 28.7 µM), without a hit: at the highest dose activity change, negative = inhibition, usual class: inhibitors | 6.9% of 320,000 active | AID 504834; note: potency is the fitted concentration of half-maximal effect; % is set by controls: 0 for no effect and ±100 for the full control effect
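96 h incubation, 37 C, 5% CO2, of luciferase-reporter P. falciparum-infected RBCs (2% hematocrit, 0.05% parasitemia final) with test compounds; endpoint luminescence.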
Shiga inhibitor = inhibitors of Shiga toxin in Vero cells; Vero cells, Shiga toxin protein synthesis inhibition reporter; inhibition, % at 38.7 µM; 9.2% of 290,000 active; AID 2315; in the data active = inhibition mostly above about 28%, no sharp cut-off; inactive = mostly below about 43%; note: 0% is about no effect
Active calls of the source: *; ? = inconclusive; · = no result shown; [ ] = dose if it differs, or a comment. Most compounds without a hit are left out; they make up all but 21% or so of the library. Unless noted, calls come from the whole dose curve; as a rule, active = well fitted inhibition curve with a large enough effect; inconclusive = small, poorly fitted or top-dose-only effect, or another doubt; inactive = no such curve, though single readings can be large or run the other way.

SMILES	NS1 inh	Pf growth 48h	CHX counter	SARS PLP yeast	Pf growth 96h	Shiga inhibitor
CCCCCCOC(=O)Cc1c(C)nc(-c2ccccc2)[nH]c1=O	4%	2.3µM*	-5	2%	?	-7
COc1cc2c(cc1OC)CC[N+](C)=C2	-1%	42%	-3	1%	40%	-10
COc1ccccc1CNC(=O)CCCN1C(=O)COc2ccc(C)cc21	-28%	-19%	8	-4%	9.3µM*	1
CCOc1cc(-c2nc3ccccn3c2NCC2CCCO2)ccc1O (configuration not stated)	-10%	-9%	-2	1%	12µM*	13
CC1CCC(NS(=O)(=O)c2ccc(Cl)nc2)CC1 (configuration not stated)	·	30%	·	2%	26%	·
O=C(N/N=C/c1ccco1)c1cnccn1	3%	-11%	-1	-5%	62%	9
Cn1cc(Br)c(-c2cccc(NC(=O)CCC(=O)O)c2)n1	2%	?	-3	1%	3%	-3
Cc1nn(-c2cc(N(S(C)(=O)=O)S(C)(=O)=O)c(Cl)cc2Cl)c(=O)n1C	-8%	0%	-3	-9%	-12%	-6
N#Cc1ccccc1Cn1c(=O)oc2ccccc21	11%	17%	7	-6%	9%	1
Cc1ccccc1-n1cc(-c2ccc(Br)cc2)nc1SCC(N)=O	-8%	-12%	0	-1%	?	1
CC(C)OP(=O)(OC(C)C)C(O)c1cccc([N+](=O)[O-])c1 (configuration not stated)	0%	?	1	0%	33%	-8
CCC(C)C(NC(=O)OC(C)(C)C)C(=O)NC1COC2CC(n3cc(C)c(=O)[nH]c3=O)OC12 (configuration not stated)	·	·	-4	·	·	-5
CNC(=O)c1sc(-c2ccccc2)nc1C	-3%	81%	39*	-3%	·	132*
N=C1/C(=C\c2ccc(OC(=O)c3ccccc3Cl)cc2)C(=O)N=C2SC(N3CCOCC3)=NN12	4%	12%	24*	-7%	0%	58*
CCOC(=O)c1nc(NNC(C)=O)sc1C	·	13%	-1	0%	3%	0
CCOC(=O)C1(Cc2cccc(Cl)c2)CCCN(C(=O)CCSC)C1 (configuration not stated)	-21%	-10%	22*	1%	378%	29
Cn1c(=O)c2sccc2n2c(CCCC(=O)NCc3cccnc3)nnc12	-2%	33%	-2	0%	?	-2
COc1ccc2o/c(=N/NC(=O)c3cccs3)c(C(N)=O)cc2c1	·	94%	36*	2%	?	71*
Cc1ccc(N(C(=O)c2snc(C(N)=O)c2N)C(C(=O)NC2CCCC2)c2ccc(C)o2)cc1 (configuration not stated)	-1%	10µM*	-7	1%	?	6
CC(C)CCNC(=O)c1cc(S(=O)(=O)N2CCc3ccccc32)cn1C	7%	-3%	-2	2%	1.2µM*	-3
COc1ccc(-n2nc(C(=O)NCC(=O)N3CCN(Cc4ccccc4)CC3)c3ccccc3c2=O)cc1OC	-8%	?	-4	-3%	1µM*	-8
CCn1cc(S(=O)(=O)CC(=O)Nc2ccc(C)cc2)c2ccccc21	-5%	6%	0	7%	2.6µM*	-11
N#CCCn1nc(-c2ccc(Cl)cc2)cc1Nc1ccccc1NC(=O)C(F)(F)F	-34%	-7%	3	-8%	12µM*	-1
Cn1c(-c2nonc2NC(=O)c2ccc(C(C)(C)C)cc2)nc2ccccc21	5%	51%	1	-13%	-23%	-3
Cc1ccc2nc3c(nc2c1)-c1ccccc1C3=O	-57%	·	20*	-14%	·	32*
Cc1nc(NCCc2ccccc2)sc1C(=O)N(C)C	-7%	91%	37*	1%	120%	58*
CCC(=O)NC(c1ccco1)c1cc(Cl)c2cccnc2c1O (configuration not stated)	-39%	?	-2	-6%	12%	-22
Cc1nn(C)c(Cl)c1CN1CCN(C2CCCC2)C(CCO)C1 (configuration not stated)	9%	-20%	11	-3%	20%	13
CC1CN(c2nc3ccccc3nc2C(C#N)C(=O)NC2CCCCC2)CC(C)O1 (configuration not stated)	-25%	-15%	19*	8%	?	19
